Laboratory results taken from the supplement of paper PMC6555819.

Test system: LXRb:RXRa (NR concentration 270 nM, RXRa partner concentration 90 nM)
Assay: PBM binding z-score (relative to random genomic background probes); higher = stronger binding; sequences stand for … in GC…GCGATTGACAGCGTAGAATGAAGG
Experimental: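 Protein-binding microarray (Agilent 4x180K custom design, double-stranded 60-nt probes: 5' GC cap, 34-nt variable region, 24-nt constant primer region; full probe sequence given). Purified or IVT nuclear receptor:RXRα heterodimers (3:1 NR:RXRα, mostly 270:90 nM) or homodimers were incubated for 1 h in PBS with 2% milk and no ligand, then detected with Alexa488 antibodies. Fluorescence from o1-orientation probes (~5 replicates averaged) was converted to z-scores against 500 random hg19 background probes. Variable regions are seed direct-repeat (DR0–DR5) sites, all their single-nucleotide variants and half-site ablations.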

| Sequence | PBM binding z-score |
| --- | --- |
| CCTTAAGGGTCACGAGGTTATAGCACGACGAGCG | 5.38 |
| CCTCGGAGGTCAACAGGAGGTCAGAGCTGCCAGA | 5.75 |
| AGAATGAGGTTAAACGTAGATCAGGGAAGAAAGT | 2.42 |
| CGTCCAAGGTCAGCGGGTCAGTGAAAGCGACGTG | 3.11 |
| AGTCAAAGTTTATCTAGGTAACGTAAGATATGCT | 0.175 |
| TACCCTAGGTCATTGGGCCAGTATAGTACGCATC | 4.07 |
| CCTACTGGGCCACTAAAGGTCATTGATTCAGTGA | 5.49 |
| CGTCCAAGGTCGAAGGTCAGTGAAGAGATGACGG | 2.62 |
| CCAGACAGGTGAGAAGGTAACTCAGCCTCGATTA | 0.609 |
| CGTCCAAGGTCATATGAGGTCAGTGAAGACAGAT | 6.58 |
| TCTGCTAGGTCATCGATGGTCAGCTAATCTGCTA | 1.73 |
| CGAACGAGGTCATTGACAGGACAGTGAATAGTAA | 5.01 |
| AATACAGGGTCACGAGGCCAGAGTAGGTACGAAT | 4.97 |
| CGAACTACGTCATCCAGGACAGTGAATACATTGA | -0.00555 |
| TATCAAAGTTCAAAGGTAACGTAAGTATCCACAC | 4.98 |
| AATACAGGGTAACTAGGCCAGAGTAGGTACGAAT | 0.0448 |
| TAGCCGAGGTCATTCAGGGGCCAGTATAGAAAGC | 5.52 |
| CAAACTAGGTCAAGAGGTCAAAGTTCGCTTCCCG | 6.05 |
| AGTCAAAGTTCAGGACGAGGTAACGTTAAGCACG | 1.77 |
| ATCGAAAGGTCCACGAGGTGAGTATACACCGTTT | -0.0349 |

| Sequence | PBM binding z-score |
| --- | --- |
| ACGCGGAGGACAAAGGTCAGAGCTACGCCAGTGA | 3.19 |
| CGAACTAGGTCATCCAGGTCAGTGAATACATTGA | 2.98 |
| AATACAGGGTGACTAGGCCAGAGTAGGTACGAAT | 0.204 |
| CATACAGGGTCGGCTAGGCCAGAGTAGGGACGGC | -0.242 |
| CCTAGTGGGCCAAGGTCATTGATCAGTCAAAGCA | 2.79 |
| CCTTACGGGTCACGTGGTTATAGCACGACGAGCG | 3.48 |
| TGTCAACGTTCAAAGGTAACGTAAGTATCCACAC | 0.759 |
| CGAACGAGGTCAAAGGACAGTGAAAGGCGACGTA | 4.81 |
| CGTCAAAGTCCAAGGTAACGTAACAGAAAGCAGC | -0.011 |
| CAAACCAGGTCAAAGGTCAAAGTCGAGCCAACCA | 7.49 |
| TGTATGAGGTTAAAGATCAGGGAACGTGGCGTCG | 2.16 |
| CGAACGAGGTCATGAGTTGATAGCAAATGCCGAT | 4.51 |
| AGTCAAAGTGCATCTAGGTAACGTAAGATATGCT | 0.11 |
| AATAAAGGGTCATCGTAGGCCAGAGTACGCACAG | 5.46 |
| GGAACGAGGTCAAGTTGATAGCAGAGTTTGATGG | 5.3 |
| CCTTACGGGTCACTGACAGGTTATAGCGTTTGGA | 3.4 |
| CGAACTAGGTCAAGGACAGTAAATCTCCGCACGC | 1.45 |
| CCTTACGGGTAACGAGGTTATAGCACGACGAGCG | 0.414 |
| TCTTGTAGATCGATAGAGGTTAAGAAAGTGCGCT | 1.52 |
| TTGCCTAGGTCATTGGGCCAGTATAGTACGCATC | 2.28 |
